NR3A LBD binder – modulators (binders) of human NR3A ligand-binding domain. NR3A LBD differential scanning fluorimetry, Tm shift; 0% = protein alone, 100% = glycine-bound protein. Tm shift relative to glycine control, % at 25 µM. 340,000 tested, 2.5% active;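 active means melting temperature shift of at least 10% of the positive control shift, at one fixed dose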
FAS-TE inh – inhibitors of human fatty acid synthase thioesterase domain; AID 602261; recombinant FAS-TE, OMFH fluorogenic substrate, fluorescence endpoint; 360,000 tested, 0.67% active; P49327; inhibition, % at 15 µM;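 active means compounds whose normalised, plate-corrected inhibition of enzyme fluorescence in the single-dose primary screen is 50% or more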;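 further: 0% = DMSO with enzyme and 100% = substrate without enzyme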
MPTP inh – blocks calcium-induced mitochondrial swelling; inhibition, % at 10 µM; 360,000 tested, 1.4% active; AID 602449; isolated mouse mitochondria, Ca2+ swelling absorbance, 30 min;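 active means inhibition of 50% or more, scaled per plate between neutral and stimulator controls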;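 further: 0% = DMSO wells given calcium and 100% = 1 mM EGTA wells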
Myeloid diff 2 – myeloid differentiation induction. ER-HoxA9 myeloid progenitors, lysozyme-GFP differentiation, flow cytometry. calls only at 10 µM. 360,000 tested, 1% active. AID 624256;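 active means normalized GFP-positive differentiation at or above the plate's own cutoff, the solvent-only control mean plus 3 SD; inconclusive means no clear call, values can overlap the other calls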;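 further: cells exposed to compound for four days before flow analysis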
rCAG RNA binder – molecules binding r(CAG) RNA repeats; r(CAG) RNA repeat, TO-PRO-1 dye displacement fluorescence; inhibition, % at 3 µM; 370,000 tested, 1.3% active; AID 651821;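 active means inhibition above the plate cutoff, the mean of all test compounds on that plate plus 3 SD, cut at about 35% in these data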;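 further: 0% = DMSO alone and 100% = 100 µM mitoxantrone as full dye displacement; higher means more dye released from RNA so lower well fluorescence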
Numbers without * were called inactive; i = inactive; u = inconclusive; x = no result given; + = active, no number. An excerpt weighted towards active compounds, which were near 5.7% of everything screened.

SMILES | NR3A LBD binder | FAS-TE inh | MPTP inh | Myeloid diff 2 | rCAG RNA binder
Clc1ccc(/C=N/Nc2ncnc3ccccc23)cc1Cl | 17* | 35 | 6 | i | 7
O=c1cc(-c2ccccc2[N+](=O)[O-])oc2ccccc12 | -2 | 3 | -1 | + | 0
Cc1nc(SCc2cccc(F)c2)[nH]c(=O)c1C#N | 13* | -4 | 1 | i | 3
O=[N+]([O-])c1cc(C2Nc3cccc4cccc(c34)N2)ccc1Cl | 6 | 18 | 23 | + | 21
O=C(N/N=C/c1ccc(-c2cccc(C(F)(F)F)c2)o1)c1ccccc1O | 20* | -4 | 31 | i | 2
COc1cccc(CNC(=O)C[C@H]2CC[C@H]3[C@@H](COc4ccc(NC(=O)c5cccs5)cc4C(=O)N3C)O2)c1 | x | x | x | x | 9
COc1ccc(/C=N/NC(=O)c2nc(-c3ccccc3)cc(-c3ccccc3)n2)cc1OC | -1 | 12 | -7 | i | 11
Cc1ccc(NC(=O)CN2CCOCC2)cc1 | -2 | -4 | -2 | i | 5
CCOC(=S)SCC(=O)N1CCc2cc(OC)ccc2C1C1C(=O)CCCC1=O (stereo not given) | 0 | -10 | -2 | i | 1
CN(Cc1ccco1)C(=O)CN1C(=O)C2(OCCCO2)c2ccccc21 | x | x | x | x | 3
CC(C)CCn1c(CN2CCN(c3cccc(Cl)c3)CC2)nc2c1c(=O)n(C)c(=O)n2C | -18 | 44 | 1 | + | 2
COc1ccc(OCC(O)CNC(=O)c2ccc(OC)cc2)cc1 (stereo not given) | 31* | -10 | 1 | i | -5
CN(C(=O)c1ccc(NC(=O)Cc2cccc(NC(=O)C3CCCN(C(=O)CCc4ccccc4)C3)c2)cc1)C1CCCC1 (stereo not given) | 22* | 6 | 5 | i | 1
O=C(O)c1ccc(O)c(O)c1 | -3 | -2 | -2 | i | -1
COc1ccc(NS(=O)CCCc2ccccc2)cc1 (stereo not given) | x | -4 | 0 | i | 4
CC(=O)c1c(N2CCN(C)CC2)nc(=S)n(Cc2ccccc2)c1C | 10* | -16 | -3 | i | -2
Cn1ccc(C(=O)N/N=C/c2c[nH]c3ccccc23)n1 | -1 | -3 | 0 | i | -1
O=C(NNC(=O)c1ccccc1OCc1ccccc1)c1ccccc1F | 10* | 0 | 0 | i | -1
COC(=O)[C@]12C[C@H](CC(=O)NCC34CC5CC(CC(C5)C3)C4)C(=O)N(Cc3ccccc3)C1=C[C@H](C1CCCC1)O[C@@H]2C | x | x | x | x | 11
Cc1[nH]c2ccccc2c1C(=O)CSc1nc2ccccc2[nH]1 | 19* | 6 | 2 | i | 9
COCCN(C(=S)Nc1ccc(C(C)C)cc1)C(C)c1cccs1 (stereo not given) | -3 | 29 | 4 | i | -5
O=C(Nc1ccc2nc(-c3ccco3)[nH]c2c1)c1cccs1 | 13* | 3 | -1 | i | 2
CCc1ccc(NC(=O)CSc2nnc(-c3n[nH]c4ccccc34)n2-c2ccccc2)cc1 | 23* | -8 | 2 | i | 2
OC(c1ccccc1)(c1ccccc1)C1CCN(CCCNc2cccc(OC(F)(F)F)c2)CC1 | x | x | x | x | 2
O=C(Nc1ccc(S(=O)(=O)NC2=NCCCCC2)cc1)c1cc(S(=O)(=O)N2CCOCC2)ccc1F | 22* | 12 | -2 | i | 4
SMILES | NR3A LBD binder | FAS-TE inh | MPTP inh | Myeloid diff 2 | rCAG RNA binder
N#C/C(=C\c1ccc(-c2ccccc2[N+](=O)[O-])o1)C(=O)Nc1nc(-c2cccs2)cs1 | 12* | 21 | 21 | i | 50*
O=C(OCc1nc2ccsc2c(=O)[nH]1)c1cc(Br)c(Br)s1 | 22* | 8 | 0 | i | 9
O=C(N[C@@H]1CC[C@H]2SC[C@H](C(=O)O)N2C1=O)OCC1c2ccccc2-c2ccccc21 | x | x | x | x | 26
O=C(CNc1ccc(C(F)(F)F)cc1)Nc1cccc(S(=O)(=O)N2CCCC2)c1 | 1 | 11 | 4 | i | 4
O=C(N/N=C/c1ccccc1)c1cc(-c2ccc3c(c2)OCO3)n[nH]1 | 26* | -1 | 4 | i | 5
C[C@@H]1CN([C@@H](C)CO)C(=O)CCCn2cc(nn2)CO[C@H]1CN(C)C(=O)Cc1ccccc1 | x | x | x | x | -2
O=C(Nc1ccccc1N1CCCC1)c1cc2ccccc2o1 | -6 | 8 | 3 | i | -1
O=C(Nc1ccc([N+](=O)[O-])cc1)C(Cc1ccccc1)N1C(=O)c2cccc3cccc(c23)C1=O (stereo not given) | 11* | -6 | 2 | i | 6
Cc1ccc(C(=O)N/N=C/c2cccc(OC(=O)/C=C/c3ccco3)c2)cn1 | 0 | -2 | 0 | i | 1
O=c1c2ccccc2sc2ccccc12 | 1 | -1 | 0 | i | 2
O=C(/C=C/c1ccc(Cl)cc1Cl)Nc1ccncc1 | 32* | -2 | 42 | i | 6

Screening data as filed in PubChem.
